Activity calls are given as the source filed them. How the source made its calls: active means hit-call score of the fitted dose curve at least 0.9, where 1 is the maximum; inactive means score below 0.9.

Read-out in the assay: solute carrier (SLC22A6), SLC22A6 (gene 9356)
Put plainly: LTEA_HepaRG_SLC22A6: Life Technologies and Expression Analysis (LTEA) Assay for solute carrier (SLC22A6) using HepaRG (AID 2283653). The settings on record: mRNA level, 48 h; actives raise or lower the signal. Here is the method: LTEA_HepaRG is a cell based, multiplexed-readout assay that uses HepaRG, a human liver cell line, with measurements taken at 48 hours after chemical dosing on a 96-well plate.LTEA_HepaRG_SLC22A6 is one of 102 assay component(s) measured in the LTEA HepaRG cell culture assay. It is a marker of NR mediated transport.Data from the assay component LTEA_HepaRG_SLC22A6 was analyzed into 1 endpoint. This assay endpoint, LTEA_HepaRG_SLC22A6, was analyzed with bidirectional fitting relative to DMSO as the negative control and baseline of activity. Using a type of inducible reporter, measures of mRNA induction for gain or loss-of-signal activity can be used to understand regulation of transcription factor activity. To generalize the intended target to other relatable targets, this assay endpoint is annotated to the transporter intended target family, where the subfamily is organic anion transporter.
A total of 1060 chemcials from the ToxCast library were tested in eight-point concentration-response experiments. Cell culture and cytotoxicity assays were conducted at Thermo Fisher Scientific's Custom Services facility (Madison, WI). A single lot of human HepaRG cells (Thermo Fisher Scientific, Frederick, MD) was used for the cell culture experiments. 96-well format collagen type I coated plates of human HepaRG cells were prepared using established methods. Briefly, cryopreserved HepaRG cells were thawed, plated at a density of approximately 100,000 cells/well in HepaRG Thaw, Plate, and General Purpose media (HPRG770, Thermo Fisher Scientific), and incubated for 48 hours. 0.5% DMSO was selected as vehicle control to balance the requisite need of DMSO in HepaRG cultures to maintain differentiation (for example, baseline metabolism, proportions of hepatocytes vs. cholangiocytes), while enabling further hepatic receptor pathway activation (for example, PXR and CAR) in response to chemical exposure. 48 hours after plating, the culture medium was replaced with HepaRG Serum-Free Incudtion Media. Cells were exposed to each test chemical in duplicate and maintained in CO2 incubators for another 48 hours. Chemical plates were thawed to room temperature and 200x concentrations of treatment groups were prepared. 8-point conentration-reponse curves were made with the highest exposure at 100 uM, followed by half-log dilutions, all in 0.5% DMSO. Each test plate contained variouse controls, induction positive controls (1mM phenobarbital), cytotoxicity positive controls ([…] aflatoxin B1), vehicle controls (0.5% DMSO), and total lysis controls (0.5% DMSO). Cell morphology images were taken using an Essen IncuCyte FLR automated microscope, with six 96-well plates imaged in about 24 minutes. Images were captured and exported and JPEG files. Spent culture media was transfered to black-well plates for the LDH assay, and remaining media was sorted at -80 C for later use. Cells were treated with RLT buffer and frozen until shipped for gene expression analysis. Total RNA was isolated from the cell suspension in 75 uL of Buffer RLT (Qiagen, Germantown, MD 20874) by Quintiles/Expression Analysis (Durham, NC) using a custom isolation procedure. Total RNA from each plate well was transferred to a preamplification plate. Fluidigm's 96.96 Dynamic ArrayTM (Fluidigm, Amsterdam, the Netherlands) technology was used for gene expression analyses by quantitative reverse transcription polymerase chain reaction (qRT-PCR, performed by Quintiles/Expression Analysis, Durham, NC)89. Standard TaqManTM Assays (Applied Biosystems/ThermoFisher Scientific, Foster City, CA) were used to assess the expression of 93 genes selected based on their selectivity and sensitivity to important hepatic receptors known to be modulated by environmental chemicals; importance in human hepatocyte functionality; and hepatotoxicity. […]
Turning to `CO[C@@H]1[C@H](OC(=O)NC(=O)CCl)CC[C@]2(CO2)[C@H]1[C@@]1(C)O[C@@H]1CC=C(C)C`, the call was inactive.
With `Cc1ccc([N+](=O)[O-])cc1`, the compound was called inactive.
Then `CN(C)C(=O)Nc1ccc(Cl)cc1`, with “inactive”; and `CCN(CC)CCO`, with “inactive”; and `C[C@]12C=CC3=C4CCC(=O)C=C4CC[C@H]3[C@@H]1CC[C@@H]2O`, with “inactive”.
Then `ClC1=C(Cl)C2(Cl)C3C(Cl)C=CC3C1(Cl)C2(Cl)Cl` (stereo not given), with “inactive”; and `C1=Cc2cccc3cccc1c23`, with “inactive”.
Consider `Nc1ccc(Cl)cc1N`, for which the outcome was inactive.
To `O=[N+]([O-])C(Br)(CO)CO` belongs “inactive”; to `CC(C)COC(=O)c1ccccc1C(=O)OCC(C)C`, “inactive”.

Values taken from PubChem BioAssay (EPA / NIEHS).
